Bioassay records: PubChem, National Center for Advancing Translational Sciences (NCATS)
Only some compounds are listed: those with a hit (about 18% of all), similar ones and a draw of the others.
TDP1 cell noCPT: qHTS for Inhibitors of human tyrosyl-DNA phosphodiesterase 1 (TDP1): qHTS in cells in absence of CPT; DT40 Tdp1-/- hTDP1 cells, no CPT, ATP luminescence, 48 h; 420,000 compounds, 15% hits; AID 686978, 2013; Potency, µM (highest dose often 46.2 µM), actives largely listed as inhibitors; further: nearly all actives have a fitted effect of over 55% in size
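DT40 Tdp1-/-;hTDP1 cells, no CPT (DMSO vehicle only), 400 cells/well; compounds pin-transferred; ≥48 hr, 37 °C; CellTiter-Glo 30 min RT dark, luminescence read.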
IL1B secr inh: qHTS for Inhibitors of Inflammasome Signaling: IL-1-beta AlphaLISA Primary Screen; 360,000 compounds, 4.7% hits; activity change, % at 57.5 µM; AID 743279, 2014; THP-1 LPS/ATP IL-1B secretion, AlphaLISA, 16 h; stronger effect = lower value; in the data active means activity change below about -50%; inconclusive means mostly about -30% to -49%
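THP-1 cells pretreated 1 hr with compounds (up to 57.5 uM final), then stimulated with LPS (250 ng/mL final) plus ATP (1.25 mM final); secreted IL-1B measured by AlphaLISA after 16 hr, decreased signal indicating inhibition.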
DT40 TDP1 CPT: qHTS for Inhibitors of human tyrosyl-DNA phosphodiesterase 1 (TDP1): qHTS in cells in presence of CPT; chicken DT40 Tdp1-/-;hTDP1 cells + 20 nM CPT, ATP luminescence, 48 h; Potency, µM (highest dose often 46.2 µM), most hits filed as inhibitors; 420,000 compounds, 12% hits; further: nearly all actives have a fitted effect of over 55% in size
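Chicken DT40 Tdp1-/- cells complemented with human TDP1, 400 cells/well, exposed to compounds plus 20 nM camptothecin for at least 48 h at 37 C; viability read as ATP content by CellTiter-Glo luminescence.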
RORg inh: qHTS for inhibitors of ROR gamma transcriptional activity; 310,000 compounds, 5.4% hits; Drosophila S2 Gal4-RORgamma UAS-luciferase reporter, 20 h; AID 2551, 2010; Nuclear receptor ROR-gamma (Mus musculus), P51450; Potency, µM (highest dose often 53.6 µM), hits mostly inhibitors; further: nearly all actives have a fitted effect of over 60% in size
Target sequence (P51450 whole entry, looked up, the tested form may be a part): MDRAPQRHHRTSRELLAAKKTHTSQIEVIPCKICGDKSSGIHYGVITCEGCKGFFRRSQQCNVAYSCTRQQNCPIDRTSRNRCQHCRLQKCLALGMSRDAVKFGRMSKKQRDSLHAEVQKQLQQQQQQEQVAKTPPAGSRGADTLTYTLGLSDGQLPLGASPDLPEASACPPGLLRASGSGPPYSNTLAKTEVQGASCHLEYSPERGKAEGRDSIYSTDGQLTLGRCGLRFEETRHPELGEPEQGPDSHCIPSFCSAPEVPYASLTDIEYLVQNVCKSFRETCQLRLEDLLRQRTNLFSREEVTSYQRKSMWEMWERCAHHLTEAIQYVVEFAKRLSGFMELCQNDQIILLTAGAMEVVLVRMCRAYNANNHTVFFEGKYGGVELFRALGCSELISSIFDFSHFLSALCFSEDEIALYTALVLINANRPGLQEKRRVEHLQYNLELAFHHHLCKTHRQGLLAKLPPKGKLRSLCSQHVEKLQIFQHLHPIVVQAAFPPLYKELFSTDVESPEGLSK
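Stably transfected Drosophila Schneider cells are the test system, with ROR gamma fused to Gal4 and luciferase under UAS control; luminescence is read after 20 hr of 700 uM copper sulfate induction at ambient temperature.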
LDHA block: qHTS assay for inhibitors of human lactate dehydrogenase | purified LDHA, NADH/diaphorase-resazurin fluorescence; stronger effect = lower value | activity change, % (values are at about 110 or 230 µM) | L-lactate dehydrogenase A chain (Homo sapiens), P00338 | AID 1347041, 2019 | 480,000 compounds, 0.15% hits; in the data active means activity change below about -30%; inconclusive means mostly about -25% to -30%
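Remaining NADH was detected by diaphorase (0.133 mg/mL) converting 37 µM resazurin to fluorescent resorufin, read at 0 and 20 minutes. The preceding 5-minute room-temperature reaction used 2 nM LDHA, 0.2 mM sodium pyruvate and 0.06 mM NADH at pH 7.4.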
Gal4-VP16 FLuc: VP16 counterscreen qHTS for inhibitors of ROR gamma transcriptional activity | Drosophila S2 Gal4-VP16 UAS-luciferase, luminescence, 20 h | Potency, µM (top dose mostly 53.6 µM), usual class: inhibitors | 310,000 compounds, 3.5% hits | AID 2546, 2010;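 further: Gal4-VP16 expression switched on by copper sulfate through the metallothionein promoter; nearly all actives have a fitted effect of over 50% in size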
Numbers stand for hits; . = inactive; ? = inconclusive; / = not tested or not shown; [ ] = another dose, or the depositor's remark. Unless noted, the call rests on the fitted dose curve; in most records, active means well fitted curve in the direction sought with a large enough effect; inconclusive means small, poorly fitted or top-dose-only effect, or another doubt; inactive means no such curve, though single readings can be large; an effect the other way counts as inactive or inconclusive.

SMILES	TDP1 cell noCPT	IL1B secr inh	DT40 TDP1 CPT	RORg inh	LDHA block	Gal4-VP16 FLuc
COc1ccccc1CNC(=O)c1cnn(-c2nccc(-c3cccs3)n2)c1C	?	/	18µM	/	/	/
COc1ccc(C2Nc3ccccc3C(=O)N2Cc2ccccc2)cc1CSc1ccccn1 (stereo unspecified)	18µM	/	23µM	.	.	.
COc1cc(Cl)c(C)cc1NC(=S)NN	18.4µM	.	?	2.51µM	.	?
Cc1ccc2[nH]c(=O)c(CNc3cccc(C)c3C)cc2c1	/	/	/	/	.	/
OCCNC(=S)NC1CCCCC1	.	.	.	.	.	.
Fc1ccccc1CN(CCN1CCOCC1)C(=S)Nc1ccccc1Cl	.	.	.	?	.	?
Cc1cccc(CSc2nc3c([nH]c4ccccc43)c(=O)n2C)c1	?	/	?	/	.	/
O=C(/C=C/c1cc(Cl)cc(Cl)c1)NC1CCC(O)CC1 (stereo unspecified)	/	/	/	/	.	/
CC(NC(=O)Cc1cccs1)C(c1cccs1)N1CCN(c2ccccc2F)CC1 (stereo unspecified)	?	.	17.8µM	.	.	.
CCOc1ccc(CNC(=O)C2CCN(C(=O)N3CC(CC)Oc4ccccc43)CC2)cc1 (stereo unspecified)	23.1µM	/	14.6µM	/	.	/
CC(=O)c1ccc(N2CCN(C(C(=O)O)c3c[nH]c4ccc(OCc5ccccc5)cc34)CC2)cc1 (stereo unspecified)	/	/	/	/	.	/
COc1ccc(OC)c(C(C(=O)NCc2ccco2)N(C(=O)Cn2nnc3ccccc32)C2CC2)c1 (stereo unspecified)	16.4µM	.	13µM	.	.	.
COc1ccccc1NC(=O)CSc1nc2ccccc2nc1N1CC(C)OC(C)C1 (stereo unspecified)	?	.	21µM	.	.	.
CCN(CC)C(=O)COc1nc(-c2ccco2)c2c(c1C#N)CCC2	/	/	/	/	.	/
CCN(CC)CCNC(=O)C1CCCN(c2ncnc3onc(C)c23)C1 (stereo unspecified)	.	/	.	/	.	/
CCCCCCN1C[C@@H](n2cc(C3CC3)nn2)[C@H](O)C[C@@H]1c1ccc(C)cc1	?	.	?	/	.	/
CCCCC(=O)Nc1ccc(C(=O)NNC(=O)CCc2ccccc2)cc1	.	.	.	.	.	.
O=C(c1ccc(Cl)cc1)C1C2C(=O)N(c3ccccc3)C(=O)C2C2CCCN21 (stereo unspecified)	.	.	.	.	.	.
O=C(/C=C/c1ccccc1)N1CCN(c2c(Cl)cccc2[N+](=O)[O-])CC1	16µM	?	23µM	?	.	.
CCOC(=O)c1cc2c(ccn2C)n1CC(=O)N1CCN(c2cccc(C(F)(F)F)c2)CC1	16.4µM	.	16.4µM	.	.	.
CCN(CC)c1ccc(C(=C2C=CC(=[N+](CC)Cc3cccc(S(=O)(=O)[O-])c3)C=C2)c2ccc(N(CC)Cc3cccc(S(=O)(=O)O)c3)cc2)cc1	/	/	/	.	/	11.2µM
O=C1OC(c2ccccc2)Cc2cc(C(=O)N3CCN(c4ccc(F)cc4)CC3)ccc21 (stereo unspecified)	?	.	18µM	/	.	/
CCCNc1c(NC(=O)c2cc(Cl)ccc2OC)c(=O)oc2ccccc12	/	/	/	/	.	/
CC(=O)NC(C)(c1ccccc1)c1nc(-c2cnc3ccccc3c2)cs1 (stereo unspecified)	15µM	.	?	/	.	/
CC(C)Cn1cnc2c(c(-c3ccccc3)c(-c3ccccc3)n2Cc2ccco2)c1=N	18µM	-65	21µM	?	.	.
SMILES	TDP1 cell noCPT	IL1B secr inh	DT40 TDP1 CPT	RORg inh	LDHA block	Gal4-VP16 FLuc
Cn1c(NC(=O)C[n+]2cc(-c3ccc(F)cc3)n3c2CCC3)cc(=O)n(C)c1=O	?	.	.	.	.	.
O=C(CSCc1ccccc1)N1CCN(S(=O)(=O)c2ccc(F)cc2)CC1	.	.	.	.	.	.
Cc1c(-c2ccccc2)oc2c(C(=O)OCC(=O)NC(=O)NC3CCCC3)cccc2c1=O	/	/	/	/	.	/
CCCC(=O)NC(=S)Nc1sc2c(c1C(N)=O)CCC2	.	.	.	?	.	.
O=C(CCC1CCCC1)NCc1cccnc1	/	/	/	/	.	/
CC(C)CC(NC(=O)OC(C)(C)C)c1cn([C@@H](CCCCNC(=O)OC(C)(C)C)C(=O)N2CCN(C(=O)OC(C)(C)C)CC2)nn1 (stereo partly specified)	3.66µM	.	5.8µM	.	.	.
CC1(C)Oc2cc(N)c([N+](=O)[O-])cc2O1	.	.	.	.	.	.
CCCCCn1c(SCC#N)nc2cc(C(=O)NCC3CCCO3)ccc2c1=O (stereo unspecified)	23µM	.	?	.	.	.
O=C(N/N=C/c1ccc(O)cc1)c1csc2ccccc12	0.259µM	.	?	.	.	.
O=[N+]([O-])c1ccc(-c2nc(Nc3ccccc3)c3ccccc3n2)cc1	/	/	/	/	.	/
COc1ccc(-c2cc(C(=O)Oc3ccc(Br)cc3)c3ccccc3n2)cc1	.	/	.	/	.	/
O=C(Nc1ccc2oc(-c3ccc4ccccc4c3)nc2c1)c1ccc2c(c1)OCCO2	8.2µM	.	5.8µM	.	.	.
c1ccc(-c2nc(N3CCN(c4ccccc4)CC3)nc(-n3ccnc3)n2)cc1	16µM	?	?	13µM	.	16µM
CN1/C(=C\C(=O)COC(=O)CNC(=O)c2ccc3ccccc3c2)C(C)(C)c2ccccc21	10µM	.	18µM	?	.	?
O=C(CCl)c1ccc2c(c1)CCCC2	0.79µM	/	0.89µM	/	.	/
CCOc1ccc(C(C)=O)cc1COC(=O)c1cc([N+](=O)[O-])ccc1N1CCOCC1	?	.	23.1µM	/	.	/
CCOC(=O)N1CCc2c(sc3c2c(=O)n(-c2ccc(CC)cc2)c(=O)n3CC(=O)c2ccccc2)C1	.	/	?	/	.	/
Cc1sc(Cc2nc(O)cs2)nc1-c1ccccc1	.	.	?	11µM	.	.
CCOC(=O)C1=C(CN2CC(C)CC(C)C2)NC(=O)NC1c1ccc2c(c1)OCO2 (stereo unspecified)	26µM	.	?	.	.	.[10 µM]
COc1cccc(-c2cc(C(=O)Nc3ccc([N+](=O)[O-])cn3)c3ccccc3n2)c1	11.6µM	.	?	.	.	?
COc1ccc(N2CCN(c3c(S(=O)(=O)c4ccccc4)cnc4ccc(OC)cc34)CC2)cc1	18.4µM	.	23.1µM	?	.	.
N#CCC(=O)c1c[nH]c2ccccc12	/	/	/	/	.	/
NC(=O)COC(=O)c1c2c(nc3ccccc13)CCC2	.	.	.	.	.	.
CCN(Cc1ccccc1)S(=O)(=O)c1ccc(S(N)(=O)=O)cc1	/	/	/	/	.	/
O=S(=O)(CCN(CCS(=O)(=O)C(F)(F)F)CC1CCCO1)C(F)(F)F (stereo unspecified)	2.3µM	.	2.3µM	.	.	.
Oc1ccc(/C=N/N=C/c2ccc(O)c(O)c2)cc1O	18µM	.	?	.	.	?
Cc1ccc(COc2cccc(CNC3CC3)c2)cc1	/	/	/	/	.	/
C[N+](C)(C)CC/C=C1/c2ccccc2CSc2ccccc21	?	.	?	.	.	.
